Most compounds without a hit are left out; they make up all but 1.3% or so of the library.
PKA-R2B act: activators of PKA-R2B holoenzyme, primary screen, biochemical, fluorescence polarization, Cy5-IP20, human; PKA-R2B holoenzyme dissociation; R2B truncated from residue 108, S112A mutant; 0% DMSO only, 100% 113 µM cGMP; AID 504700, 2011; cAMP-dependent protein kinase catalytic subunit beta (Homo sapiens) + cAMP-dependent …; activation, % at 11.4 µM; hit rate 0.079% among 340,000;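 active = activation above a cutoff set at the mean over all compounds plus 3 SD, cut at about 18% in these data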;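 note: higher means more holoenzyme dissociation and a rise in polarization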
Neddylation inh: inhibitors of cullin neddylation, primary screen, biochemical, TR-FRET, uHTS, NAE and Ubc12 | hit rate 0.58% among 360,000 | NEDD8-conjugating enzyme Ubc12 (Homo sapiens) + NEDD8-activating enzyme E1 regulatory … | AID 651699, 2012 | inhibition, % at 25 µM; in the data active = inhibition above about 36%
Rpn11 block: Rpn11 (PSMD14) deubiquitinase inhibitors, primary screen, biochemical, fluorescence polarization, uHTS | human 26S proteasome, Ub4-pepOG fluorescence polarization; 20S core pre-blocked with epoxomicin | calls only at 20 µM | hit rate 0.59% among 360,000;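 active = inhibition at 20 µM, scaled to each plate's controls, above about 33%, limit read from the data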
PKA-R1A act: activators of PKA-R1A holoenzyme, primary screen, biochemical, fluorescence polarization, Cy5-IP20, bovine R1A, mouse PKAc; PKA-R1A dissociation; scaled: DMSO 0%, 113 µM cGMP 100%; activation, % at 11.4 µM; hit rate 0.083% among 340,000; AID 504707, 2011;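 active = percent activation above the mean of all tested compounds plus 3 SD, cut at about 19% in these data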;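 note: higher means more PKAc released from R1A so a rise in polarization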
Rpn11 inh conf: Rpn11 (PSMD14) deubiquitinase inhibitors, confirmation, biochemical, fluorescence polarization, single concentration. shares compounds with Rpn11 block. hit rate 29% among 1,900. purified human 26S proteasome, Ub4-pepOG fluorescence polarization; proteasome pretreated with epoxomicin. inhibition, % at 20 µM
MMP-2 counter: MMP-2 enzyme inhibition, confirmation, counter-screen for RPN11 inhibitor project, biochemical, fluorescence, single concentration; shares compounds with Rpn11 block; recombinant MMP-2, FRET peptide cleavage fluorescence; inhibition, % at 20 µM; hit rate 4% among 1,900;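 note: human MMP-2 activated beforehand with APMA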
Target sequence (P08253 whole entry, looked up): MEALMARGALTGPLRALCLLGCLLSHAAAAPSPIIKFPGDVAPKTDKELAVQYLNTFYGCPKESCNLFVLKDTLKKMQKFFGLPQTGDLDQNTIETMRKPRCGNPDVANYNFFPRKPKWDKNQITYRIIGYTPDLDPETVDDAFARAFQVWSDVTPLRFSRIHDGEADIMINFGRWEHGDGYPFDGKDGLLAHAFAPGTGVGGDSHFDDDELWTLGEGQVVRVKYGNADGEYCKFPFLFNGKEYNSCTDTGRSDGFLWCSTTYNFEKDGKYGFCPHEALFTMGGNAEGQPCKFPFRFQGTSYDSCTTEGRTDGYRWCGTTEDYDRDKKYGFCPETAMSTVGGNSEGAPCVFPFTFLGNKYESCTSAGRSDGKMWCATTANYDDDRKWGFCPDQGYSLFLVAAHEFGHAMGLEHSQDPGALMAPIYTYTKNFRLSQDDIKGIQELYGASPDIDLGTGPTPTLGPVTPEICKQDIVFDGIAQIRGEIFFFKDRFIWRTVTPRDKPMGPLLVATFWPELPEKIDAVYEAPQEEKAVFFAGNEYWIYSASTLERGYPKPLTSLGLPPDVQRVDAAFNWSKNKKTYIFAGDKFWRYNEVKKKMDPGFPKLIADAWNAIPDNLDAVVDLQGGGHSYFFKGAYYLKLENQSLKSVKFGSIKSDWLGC
Thrombin inh: bovine thrombin protease inhibition, confirmation, counter-screen for Rpn11 inhibitor project, biochemical, fluorescence polarization, single concentration; shares compounds with Rpn11 block; bovine thrombin cleavage of Ub4-pepOG; inhibition, % at 20 µM; hit rate 13% among 1,900; AID 602333, 2012;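 active = mean inhibition at least 40% at 20 µM, or signal 3 deviations below plate average, so some actives read negative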
Large screens that a line does not name were inactive (follow-up assays come after a bar, where shown). Cut-off read from the data, not from the text of the source, unless noted: active = inhibition above about 40%; inactive = the rest.

COc1ccc(/C=C/C(=O)NC(=S)N2CCSCC2)cc1	none
NNC(=O)Cn1c(-c2ccccn2)nc2ccccc21	none
FC(F)(F)C(F)(F)C(F)(F)c1nnc2ccc(N3CCOCC3)nn12	Rpn11 block active | Rpn11 inh conf inactive | MMP-2 counter inactive | Thrombin inh inactive
Oc1ccc(Cl)cc1N=Cc1sc2ccccc2c1Cl	none
CCOc1ccc(/C=C2/SC(=S)N(CCC(=O)Nc3ccc(C(=O)O)cc3)C2=O)cc1	Rpn11 block active | Rpn11 inh conf inactive | MMP-2 counter inactive | Thrombin inh inactive
Cc1occc1C(=O)/C(C#N)=C/c1ccc(O)c(Br)c1	Rpn11 block active | Rpn11 inh conf 116 | MMP-2 counter inactive | Thrombin inh 101
COc1ccc(/C=C2\SC(=O)N(CCCC(=O)Nc3ccc(C(=O)O)cc3)C2=O)cc1OC	none
COC(=O)c1ccc(NC(=O)CCN2CCN(c3ccccc3)CC2)cc1	Rpn11 block active | Rpn11 inh conf inactive | MMP-2 counter inactive | Thrombin inh inactive
COc1cc(C2NC(=O)NC(C)=C2C(=O)OCC2CCCCC2)ccc1O (stereo not drawn)	none
COc1ccc(S(=O)(=O)N2CCOCC2)cc1NC(=O)COc1ccc2c(C)cc(=O)oc2c1	none
CCc1ccc(/C=C2\SC(=S)N(CCC(=O)N3CCN(C)CC3)C2=O)cc1	Rpn11 block active | Rpn11 inh conf 70.0 | MMP-2 counter inactive | Thrombin inh 54.1
COc1ccc(C)cc1Nc1n[n+](-c2ccccc2)c(-c2ccc(N(C)C)cc2)s1	Rpn11 block active | Rpn11 inh conf 75 | MMP-2 counter inactive | Thrombin inh 127
CN(c1ccccc1)S(=O)(=O)c1cccc(C(=O)Nc2nn[nH]n2)c1	none
Cc1nnc2sc(-c3ccc(NC(=O)c4ccc(-c5ccc(Cl)cc5Cl)o4)cc3)nn12	Rpn11 block active (not shown: Neddylation inh) | Rpn11 inh conf inactive | MMP-2 counter inactive | Thrombin inh 44
COc1cc(OC)cc(C(=O)Nc2nnc(SCC(=O)NCc3ccco3)s2)c1	none
COc1ccc(C(=O)N2C(=S)NC(=O)/C2=C\c2ccc(C)cc2)cc1	Rpn11 block active | Rpn11 inh conf 107.4 | MMP-2 counter inactive | Thrombin inh 75.4
NC(N)=NC(=O)c1nc(Cl)c(N2CCCCCC2)nc1N	none
Nc1nnc(SCc2nc3scc(-c4ccccc4)c3c(=O)[nH]2)s1	Rpn11 block active | Rpn11 inh conf 70 | MMP-2 counter inactive | Thrombin inh 60
CC1=Nc2ccc(C)cc2/C1=C/c1c(N)n2oc(C)cc2nc1=O	Rpn11 block active | Rpn11 inh conf 59 | MMP-2 counter inactive | Thrombin inh inactive
O=C(NCC[C@@H]1CC[C@@H](NS(=O)(=O)Cc2ccccc2)[C@@H](CO)O1)C1CC1	none (no result: PKA-R2B act, Rpn11 block, PKA-R1A act)
N#CC1=C(N)Oc2cc(O)c(C=Nc3ccccc3)cc2C1c1ccccc1 (stereo not drawn)	none
COc1ccccc1NC(=O)c1sc2ncn(CC(=O)Nc3ccccc3)c(=O)c2c1C	Rpn11 block active | Rpn11 inh conf inactive | MMP-2 counter inactive | Thrombin inh inactive
O=C(C[C@H]1C[C@H](C(=O)N2CCCCC2)[C@@]2(CCc3ccccc3)c3[nH]c4cc(-c5ccco5)ccc4c3CCN2C1=O)NCCN1CCOCC1	Rpn11 block active (not shown: Neddylation inh) | Rpn11 inh conf inactive | MMP-2 counter inactive | Thrombin inh inactive
O=C(Cc1nc2ccccc2[nH]1)N/N=C/c1ccccc1	none
CC(=O)c1ccc(NC(=O)c2ccc(COc3ccccc3[N+](=O)[O-])o2)cc1	Rpn11 block active | Rpn11 inh conf inactive | MMP-2 counter inactive | Thrombin inh inactive
CC(=O)Nc1cccc(-c2cn3ccc(C)cc3n2)c1	none (not shown: Neddylation inh)
CCN(CC)S(=O)(=O)c1cccc(NC(=O)COc2ccc(F)cc2Br)c1	Rpn11 block active | Rpn11 inh conf inactive | MMP-2 counter inactive | Thrombin inh inactive
O=[N+]([O-])c1cc(-c2ccccc2)cc([N+](=O)[O-])c1O	none
Cc1ccc(C)c(N2N=C(C(=O)OCC(=O)N(C)c3ccccc3)CCC2=O)c1	none
COc1cc(/C=C2\C(=N)N3N=C(S(C)(=O)=O)SC3=NC2=O)ccc1OC(=O)c1ccco1	Rpn11 block active | Rpn11 inh conf inactive | MMP-2 counter inactive | Thrombin inh inactive
NC(=O)C(=O)N/N=C/c1c2ccccc2cc2ccccc12	Rpn11 block active (not shown: Neddylation inh) | Rpn11 inh conf inactive | MMP-2 counter inactive | Thrombin inh inactive
O=C(N/N=C/c1cc([N+](=O)[O-])ccc1O)c1cc(-c2ccccc2)nc2ccccc12	Rpn11 block active | Rpn11 inh conf 42.6 | MMP-2 counter inactive | Thrombin inh inactive
Oc1c(CN2CCCCC2)cc(COCc2ccccc2)c2cccnc12	Rpn11 block active | Rpn11 inh conf inactive | MMP-2 counter inactive | Thrombin inh inactive
O=C(c1cc(-c2ccncc2)nc2ccc(Cl)cc12)N1CCN(Cc2ccc3c(c2)OCO3)CC1	none
CN(C(=O)c1cccc(NC(=O)Cc2cccc(NC(=O)C3CCN(C(=O)c4ccccc4)CC3)c2)c1)C1CC1	none
CCOc1ccc(CCNC(=O)Cn2c(=O)c3cccn3c3cccnc32)cc1	Rpn11 block active | Rpn11 inh conf inactive | MMP-2 counter inactive | Thrombin inh inactive
CCCOc1ccc(-c2nc(C#N)c(N3CCN(CC)CC3)o2)cc1	none (not shown: Neddylation inh)
COc1ccc(/C=C2\SC(=S)N(CCCC(=O)Nc3ccccc3C(=O)O)C2=O)cc1OC	Rpn11 block active | Rpn11 inh conf 88.0 | MMP-2 counter inactive | Thrombin inh 80.9
CN(C)c1ccc(/C=C(/NC(=O)c2ccccc2)C(=O)N2CCCC2)cc1	Rpn11 block active | Rpn11 inh conf inactive | MMP-2 counter inactive | Thrombin inh inactive
Cc1cccc2cc(C#N)c(N3CCN(C)CC3)nc12	none
COc1ccc(O)c(C(=O)c2cnn(-c3ccccc3)c2)c1	none
Cc1ccc(S(=O)(=O)N2C[C@H]3C(=O)C[C@@H](c4ccccc4F)N(S(=O)(=O)c4ccc(C)cc4)[C@H]3C[C@H]2c2ccccc2)cc1	none (no result: PKA-R2B act, PKA-R1A act)
COc1ccc(N=C2S/C(=C\c3cccs3)C(=O)N2CC(C)C)cc1	none
COc1ccc(/C=C2/SC(=S)N(CCC(=O)N3CCN(C)CC3)C2=O)cc1	none
